# Measured values: PubChem BioAssay (NCI)
# “And” between values parts separate entries of the source, which are not always exact repeats. Equal entries are not always repeated. The panel holds about 83,000 compounds, 20% with a hit somewhere; the sample as a whole holds those more often.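 For each line, cells grew in 96-well plates with the test compound present at a single concentration for 48 hours.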 The source made the active and inactive calls. How the source made its calls: active means growth percent below 10; inactive means the rest.
# Columns and labels:
# Experiment in all cases: NCI-60 one-dose screen, 48 h (100 = growth as untreated, 0 = no growth, -100 = all killed)
# Settings in all cases: 10 µM unless noted
# [1] = tested on: T-47D breast
# [2] = tested on: BT-549 breast
# [3] = tested on: MDA-MB-435 melanoma
# [4] = tested on: SW-620 colon
# [5] = tested on: MCF7 breast
# [6] = tested on: HCT-116 colon
# [7] = tested on: HCC-2998 colon
# [8] = tested on: KM12 colon
SMILES,growth [1],growth [2],growth [3],growth [4],growth [5],growth [6],growth [7],growth [8]
CN(C)CCCN1c2ccccc2Sc2ccc(Cl)cc21,77% (inactive) and 105% (inactive) and 87.2% (inactive),84.6% (inactive) and 114% (inactive) and 96.2% (inactive),21.3% (inactive) and 129% (inactive) and 55.5% (inactive),86.3% (inactive) and 102% (inactive) and 83.8% (inactive),37.8% (inactive) and 101% (inactive) and 66.6% (inactive),28.1% (inactive) and 110% (inactive) and 59.2% (inactive),58.9% (inactive) and 107% (inactive) and 91.1% (inactive),87.7% (inactive) and 114% (inactive) and 100% (inactive)
CCN(CC)CCC(CNc1c2ccc([N+](=O)[O-])cc2nc2cc(OC)c(OC)cc12)c1ccccc1 (stereo unspecified),-11.2% (active) and -82% (active),-33.9% (active) and -92.7% (active),-92.2% (active) and -97.3% (active),6.7% (active),-50.2% (active) and -97.5% (active),-69% (active) and -89.1% (active),-98.9% (active),-63.5% (active) and -100% (active)
CC(=O)Nc1cccc2c1CCCC2,92.7% (inactive),97% (inactive),103% (inactive) and 110% (inactive),108% (inactive) and 107% (inactive),92.1% (inactive) and 91.2% (inactive),97.5% (inactive) and 102% (inactive),99.8% (inactive) and 95.3% (inactive),102% (inactive) and 103% (inactive)
CC(C)N=c1cc2n(-c3ccc(Cl)cc3)c3ccccc3nc-2cc1Nc1ccc(Cl)cc1,38.3% (inactive) and 32.9% (inactive) and 41.5% (inactive),41.2% (inactive) and 11.6% (inactive) and -4.5% (active),-25.6% (active) and -22.8% (active) and -46.2% (active),13.4% (inactive) and 9.23% (active) and 6.7% (active),11.9% (inactive) and 18.4% (inactive) and 10.5% (inactive),-54.6% (active) and -63.1% (active) and -82.7% (active),16.8% (inactive) and -34.4% (active) and -17.4% (active),12.6% (inactive) and 5.23% (active) and -1.86% (active)
CC1CCCC(=O)O1 (stereo unspecified),101% (inactive) and 106% (inactive),104% (inactive) and 105% (inactive),97.2% (inactive) and 107% (inactive),105% (inactive) and 104% (inactive),96.3% (inactive) and 101% (inactive),105% (inactive) and 94.6% (inactive),98.3% (inactive),97.7% (inactive) and 106% (inactive)
COc1c(/C(C)=N/N=c2sc(C(C)=O)nn2-c2ccc(Cl)cc2)c(Oc2ccccc2)c(OC)c2occc12,98.7% (inactive) and 76.5% (inactive),115% (inactive) and 103% (inactive),103% (inactive) and 104% (inactive),102% (inactive) and 92.8% (inactive),99.9% (inactive) and 88.3% (inactive),96.4% (inactive) and 77.8% (inactive),107% (inactive) and 110% (inactive),93.7% (inactive) and 96.5% (inactive)
Cc1ccc(S(=O)(=O)NCN2C(=O)c3ccccc3C2=O)cc1,110% (inactive),101% (inactive),111% (inactive),108% (inactive),95.2% (inactive),98.5% (inactive),99.4% (inactive),110% (inactive)
CN(C)CCC(=O)c1ccc(Cl)cc1,110% (inactive) and 97.4% (inactive),107% (inactive) and 98.8% (inactive),113% (inactive) and 110% (inactive),103% (inactive) and 108% (inactive),90.6% (inactive) and 86.2% (inactive),101% (inactive) and 102% (inactive),97.3% (inactive),108% (inactive) and 109% (inactive)
O=C1NC(=O)C2(CCc3ccccc32)N1 (stereo unspecified),92.8% (inactive) and 94.4% (inactive),115% (inactive) and 98.1% (inactive),107% (inactive) and 129% (inactive),117% (inactive),92.9% (inactive) and 110% (inactive),113% (inactive) and 96.3% (inactive),103% (inactive),100% (inactive) and 109% (inactive)
CCCCOc1cc(C(=O)NCCN(CC)CC)c2ccccc2n1,82.9% (inactive) and 92.4% (inactive),93.4% (inactive) and 98.5% (inactive),88.9% (inactive) and 98.1% (inactive),105% (inactive) and 97.7% (inactive),93.3% (inactive) and 95% (inactive),91% (inactive) and 105% (inactive),96% (inactive) and 92.2% (inactive),101% (inactive) and 110% (inactive)
O=C(c1ccc(Cl)cc1)C(NCCO)c1ccc(Cl)cc1 (stereo unspecified),85.4% (inactive),104% (inactive) and 94.6% (inactive),97.9% (inactive) and 108% (inactive),101% (inactive) and 102% (inactive),103% (inactive) and 97.3% (inactive),102% (inactive) and 99.4% (inactive),101% (inactive),105% (inactive) and 101% (inactive)
COc1ccc(NC(=S)Nc2ccccn2)cc1,101% (inactive),105% (inactive),98.7% (inactive),102% (inactive),95.1% (inactive),95.4% (inactive),101% (inactive),91% (inactive)
O=C(O)CCCCc1ccc([N+](=O)[O-])cc1,102% (inactive) and 107% (inactive),100% (inactive),111% (inactive) and 113% (inactive),96.4% (inactive) and 116% (inactive),92.4% (inactive) and 98.2% (inactive),103% (inactive) and 102% (inactive),106% (inactive) and 94.9% (inactive),91.1% (inactive) and 108% (inactive)
O=C(N/N=C/c1ccc2c(c1)OCO2)c1ccncc1,112% (inactive) and 102% (inactive),103% (inactive) and 102% (inactive),108% (inactive) and 112% (inactive),93.6% (inactive) and 98.3% (inactive),107% (inactive) and 86.8% (inactive),105% (inactive) and 101% (inactive),103% (inactive) and 113% (inactive),91.9% (inactive) and 103% (inactive)
COc1cc2nc(N3CCC[C@@H](NC(=O)C4COc5ccccc5O4)C3)nc(N)c2cc1OC (stereo partly specified),92.2% (inactive) and 90.3% (inactive),107% (inactive) and 113% (inactive),96.9% (inactive) and 99.5% (inactive),100% (inactive) and 107% (inactive),100% (inactive) and 98.9% (inactive),95.9% (inactive) and 95.2% (inactive),104% (inactive) and 98.3% (inactive),104% (inactive) and 103% (inactive)
CN(C)CCCNC1=C(Cl)C(=O)c2ccccc2C1=O,65.3% (inactive) and 32% (inactive),96.8% (inactive) and 93% (inactive),-88.6% (active) and -88.2% (active),-63% (active) and -57.8% (active),45.4% (inactive) and 5.05% (active),47.2% (inactive) and 4.88% (active),-0.125% (active) and -63.6% (active),83.3% (inactive) and 40.7% (inactive)
CN(C)c1ccc2nc3ccc(=[N+](C)C)cc-3sc2c1,11.8% (inactive) and 4.2% (active) and 27.3% (inactive),60.2% (inactive) and 69.8% (inactive) and 71.9% (inactive),-43.7% (active) and -14% (active) and 52.5% (inactive),15.2% (inactive) and 15.3% (inactive) and 14.7% (inactive),12.7% (inactive) and -5.86% (active) and 7.47% (active),4.82% (active) and 4.09% (active) and 11.1% (inactive),49% (inactive) and 36.7% (inactive) and 53.9% (inactive),36.6% (inactive) and 33% (inactive) and 48.2% (inactive)
